Test [1] is described as follows: optical density shifts of acrAB sulA E. coli – strain DRC41, OD650, 48 h, E. coli filamentation inducer project, primary screen (AID 1152).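 Further: E. coli MC1000 strain DRC41 lacking acrAB efflux pump and sulA.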 As to conditions: higher = more signal, called active from +8 up or from −8 down.
A short description of test [2]: probe aLefty1 binding on compound microarray – biochemical, small-molecule microarray, 635/667 nm fluorescence, primary screen (AID 1153).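 Further: score merges spot fluorescence with signal-to-noise ratio from the scanned slide images.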 The conditions noted are these: higher = more signal.
A short description of test [3]: plasmodial surface anion channel blockers, osmotic lysis – cell-based, P. falciparum Indochina, OD700, 1 h, primary screen (AID 1154). As to conditions: P. falciparum Indochina infected RBC osmotic lysis, higher = more signal, called active from +8 up or from −8 down.
Test [4] in a line: plasmodial surface anion channel blockers, osmotic lysis – cell-based, P. falciparum Indochina, OD700, 2 h, primary screen (AID 1155).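 Further: lysis reports solute entry through the parasite surface anion channel PSAC.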 The conditions noted are these: P. falciparum Indochina infected erythrocytes, higher = more signal, called active from +8 up or from −8 down.
Test [5] can be described thus: changes in parasitized red cell lysis, either direction – P. falciparum Indochina, OD700, 3 h, PSAC antagonist project, primary screen (AID 1156). The conditions noted are these: P. falciparum-infected erythrocytes, osmotic lysis, higher = more signal, called active from +8 up or from −8 down.
Test [6] can be described thus: plasmodial surface anion channel blockers, osmotic lysis – cell-based, P. falciparum Indochina, OD700, 18 h, primary screen (AID 1157). As to conditions: P. falciparum Indochina infected erythrocytes, osmotic lysis OD700, 18 h; higher = more signal, called active from +8 up or from −8 down.
Test [7] is described as follows: S6 kinase pathway phospho-S6 level changes – cell-based, A549, cytoblot, luminescence, serum-stimulated, primary screen (AID 1158).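 Further: serum-stimulated A549 lung adenocarcinoma cells; signal is phosphorylated S6 detected by cytoblot immunostaining with HRP secondary.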 The conditions noted are these: 5 h, higher = more signal.
Test [8] addresses NADPH oxidase 2 (Homo sapiens) (UniProt P04839). Description: compounds shifting NOX2 Amplex Red fluorescence – cell-based, HEK293-NOX2, PMA-stimulated, NOX inhibitor project, primary screen (AID 1159). Further: test concentration not given here. As to conditions: 45 min, higher = more signal, called active from +8 up or from −8 down.
Test [9] has as its target NADPH oxidase 4 (Homo sapiens) (UniProt Q9NPH5). Description: compounds shifting NOX4 Amplex Red fluorescence – cell-based, HEK293-NOX4, tetracycline-induced, NOX inhibitor project, primary screen (AID 1160). As to conditions: HEK293-NOX4, Amplex Red H2O2 fluorescence, 45 min; higher = more signal, called active from +8 up or from −8 down.
Test [10] concerns the target NADPH oxidase 5 (Homo sapiens) (UniProt Q96PH1). Description: compounds shifting NOX5 Amplex Red fluorescence – cell-based, HEK293-NOX5, NOX inhibitor project, primary screen (AID 1161). The conditions noted are these: HEK293-NOX5, ionomycin, 45 min, higher = more signal.
The nature of test [11]: compound effects on lung adenocarcinoma cell viability – A549, calcein-AM fluorescence, 48 h, basal, profiling panel (AID 1162). Further: test concentration not given here. As to conditions: higher = more signal.
Test [12] can be described thus: compound effects on differentiated 3T3-L1 adipocyte viability – cell-based, 3T3-L1 adipocytes, calcein-AM fluorescence, 48 h, basal, profiling panel (AID 1163). Further: test concentration not given here. As to conditions: 3T3-L1 adipocytes viability, higher = more signal.
Test [13] can be described thus: compound effects on hepatocellular carcinoma cell viability – HepG2, calcein-AM fluorescence, 48 h, basal, profiling panel (AID 1164). Further: test concentration not given here. The conditions noted are these: higher = more signal.
A short description of test [14]: compound effects on multiple myeloma cell viability – MM1S, calcein-AM fluorescence, 48 h, basal, profiling panel (AID 1165). Further: test concentration not given here. As to conditions: higher = more signal.
Test [15] is described as follows: calcein-AM signal in unstimulated myeloma cells – cell-based, calcein-AM fluorescence, 48 h, PK04 Diversity Set, profiling panel (AID 1166).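 Further: cells grown under basal conditions without added stimulus; test concentration not given here.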 The conditions noted are these: RPMI8226 myeloma viability, higher = more signal.
Test [16] in a line: JC-1 mitochondrial signal, unstimulated HepG2 cells – cell-based, JC-1 fluorescence, 24 h, 100 nL compound, profiling panel (AID 1167). Further: test concentration not given here. As to conditions: HepG2 mitochondrial potential, higher = more signal.
Test [17] is described as follows: JC-1 mitochondrial signal, unstimulated adipocytes – cell-based, JC-1 fluorescence, 3T3-L1 adipocytes, 24 h, 100 nL compound, profiling panel (AID 1168). Further: test concentration not given here. The conditions noted are these: JC-1 mitochondrial fluorescence, higher = more signal, called active from +8 up or from −8 down.
The nature of test [18]: JC-1 mitochondrial signal, unstimulated myeloma cells – cell-based, JC-1 fluorescence, RPMI8226, 24 h, 100 nL compound, profiling panel (AID 1169). Further: test concentration not given here. As to conditions: JC-1 mitochondrial potential fluorescence, higher = more signal.
Test [19] is described as follows: JC-1 mitochondrial signal, unstimulated MM1S myeloma – cell-based, JC-1 fluorescence, 24 h, 100 nL compound, profiling panel (AID 1170). Further: test concentration not given here. The conditions noted are these: MM1S mitochondrial potential, higher = more signal.
Test [20] can be described thus: resazurin metabolic signal in A549 cells – cell-based, resazurin fluorescence, 24 h, PK04 Diversity Set, profiling panel (AID 1171). Further: test concentration not given here. The conditions noted are these: A549 viability, higher = more signal, called active from +8 up or from −8 down.

The source made the active and inactive calls.

Chain of NADPH oxidase 2 (Homo sapiens) (P04839 whole entry, looked up): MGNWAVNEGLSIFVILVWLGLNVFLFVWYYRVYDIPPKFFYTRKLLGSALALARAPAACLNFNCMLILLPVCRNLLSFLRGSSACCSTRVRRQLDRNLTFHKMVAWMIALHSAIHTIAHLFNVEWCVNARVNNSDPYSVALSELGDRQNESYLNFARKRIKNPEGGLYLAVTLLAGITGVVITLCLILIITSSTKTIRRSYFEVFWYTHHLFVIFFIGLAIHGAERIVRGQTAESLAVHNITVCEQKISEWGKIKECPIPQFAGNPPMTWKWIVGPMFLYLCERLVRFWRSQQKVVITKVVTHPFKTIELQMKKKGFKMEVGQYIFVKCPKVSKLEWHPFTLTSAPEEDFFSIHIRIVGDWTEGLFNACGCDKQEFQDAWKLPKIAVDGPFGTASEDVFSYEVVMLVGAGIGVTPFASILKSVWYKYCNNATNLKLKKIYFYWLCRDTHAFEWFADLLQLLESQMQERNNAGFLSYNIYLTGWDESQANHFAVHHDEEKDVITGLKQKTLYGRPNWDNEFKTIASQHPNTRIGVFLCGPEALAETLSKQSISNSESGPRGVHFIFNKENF
Chain of NADPH oxidase 5 (Homo sapiens) (Q96PH1 whole entry, looked up): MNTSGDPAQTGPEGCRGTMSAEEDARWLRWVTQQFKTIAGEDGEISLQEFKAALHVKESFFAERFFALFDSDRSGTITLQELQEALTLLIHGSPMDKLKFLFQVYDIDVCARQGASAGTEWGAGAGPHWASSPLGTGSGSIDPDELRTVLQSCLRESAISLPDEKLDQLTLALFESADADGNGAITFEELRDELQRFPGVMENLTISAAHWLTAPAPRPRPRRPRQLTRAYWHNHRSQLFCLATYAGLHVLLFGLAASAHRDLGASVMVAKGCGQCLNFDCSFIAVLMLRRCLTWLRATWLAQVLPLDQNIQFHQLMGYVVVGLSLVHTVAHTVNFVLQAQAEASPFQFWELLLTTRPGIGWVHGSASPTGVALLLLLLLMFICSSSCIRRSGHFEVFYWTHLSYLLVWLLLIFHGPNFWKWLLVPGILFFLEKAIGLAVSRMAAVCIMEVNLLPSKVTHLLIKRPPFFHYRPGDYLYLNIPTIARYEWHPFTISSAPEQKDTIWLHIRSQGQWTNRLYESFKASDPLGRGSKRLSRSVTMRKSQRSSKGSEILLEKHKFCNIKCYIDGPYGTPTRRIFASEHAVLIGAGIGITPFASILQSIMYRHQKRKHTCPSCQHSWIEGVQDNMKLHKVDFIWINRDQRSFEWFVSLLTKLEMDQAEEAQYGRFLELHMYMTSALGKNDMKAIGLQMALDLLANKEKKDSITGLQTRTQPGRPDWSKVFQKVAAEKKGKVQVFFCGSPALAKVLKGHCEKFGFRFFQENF
Chain of NADPH oxidase 4 (Homo sapiens) (Q9NPH5 whole entry, looked up): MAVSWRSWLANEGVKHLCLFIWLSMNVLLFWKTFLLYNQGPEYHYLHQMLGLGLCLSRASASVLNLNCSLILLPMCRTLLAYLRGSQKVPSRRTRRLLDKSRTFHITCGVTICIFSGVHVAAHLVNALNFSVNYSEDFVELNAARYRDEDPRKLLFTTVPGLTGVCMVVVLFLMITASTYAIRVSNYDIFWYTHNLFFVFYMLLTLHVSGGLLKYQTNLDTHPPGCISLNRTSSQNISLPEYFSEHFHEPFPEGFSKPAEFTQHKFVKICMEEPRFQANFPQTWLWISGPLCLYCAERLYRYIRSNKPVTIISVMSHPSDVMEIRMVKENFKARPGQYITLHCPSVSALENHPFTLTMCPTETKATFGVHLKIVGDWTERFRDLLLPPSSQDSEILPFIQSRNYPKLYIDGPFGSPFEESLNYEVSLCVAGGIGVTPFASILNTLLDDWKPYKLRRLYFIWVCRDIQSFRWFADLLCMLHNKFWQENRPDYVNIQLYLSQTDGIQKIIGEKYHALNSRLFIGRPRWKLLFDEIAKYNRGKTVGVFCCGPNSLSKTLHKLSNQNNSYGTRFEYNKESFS

Take `CS(=O)(=O)CCOC(=O)C1=CC(CCCO)=CC(C2CC2)N(Cc2cc3c(cc2Br)OCO3)C=C1C(=O)OCCS(C)(=O)=O` (stereo not given): the z-score in test [1] was 0.307 (inactive); in test [3], 3.83 (inactive); in test [4] it was 1.02 (inactive); in test [5], 0.106 (inactive); in test [6], 0.504 (inactive); in test [7] it was 0.404. Moreover, the z-score in test [8] was -1.56 (inactive); in [9], -0.0814 (inactive); in test [10] it was -1.11; in [11], 1.25; in test [12], 0.385; in test [13] it was 0.862. Besides, the z-score was -0.538 in test [14]; -0.246 in test [15]; 3.31 in [16]; 0.262 (inactive) in test [17]; -0.41 in [18]; -1.37 in test [19]. The z-score in test [20] is 0.796 (inactive). Moreover, the composite z-score in test [2] was 0.131.
`CCCCN1CC=CC23O[C@@H]4C=CCCOC(=O)C4[C@H]2C(=O)N(CCCCCO)[C@@H]3C1=O` (stereo not given in full): the z-score in test [1] is 0.4 (inactive); in test [3], 1.47 (inactive); in test [4], 0.48 (inactive); in [5] it was 2.26 (inactive); in test [6] it was 0.331 (inactive); in test [7], -0.0028. Moreover, the z-score in test [8] is 1.28 (inactive); in test [9] it was 0.0393 (inactive); in [10] it was 1.46; in test [11], 0.761; in test [12], 0.159; in [13] it was 0.858. The z-score is 1.83 in [14]; 0.916 in test [15]; 0.84 in test [16]; 0.615 (inactive) in test [17]; 0.117 in test [18]; -0.832 in test [19]. Further, the z-score in [20] is -0.318 (inactive). In test [2], this compound registered a composite z-score of -0.363.
Consider `COC(=O)[C@@]1(Cc2ccc(F)cc2)[C@H]2c3cc(C(=O)N(C)C)n(Cc4cc(C)n(C)n4)c3C[C@H]2CN1C(=O)c1ccccc1`, for which the z-score was -1.48 (inactive) in test [1]; 0.797 (inactive) in [3]; 0.364 (inactive) in test [4]; 0.0419 (inactive) in test [5]; 0.495 (inactive) in test [6]; -0.438 in test [7]. Moreover, the z-score in [8] was 0.743 (inactive); in [9], -0.354 (inactive); in [10] it was -0.329; in test [11], -0.492; in [12] it was -0.202; in [13], -0.395. Further, the z-score was -0.9 in test [14]; -0.528 in test [15]; 0.635 in test [16]; -1.01 (inactive) in test [17]; -0.12 in [18]; 0.203 in [19]. The z-score in test [20] was -0.759 (inactive). The same compound had a composite z-score in [2] of 0.0576.
Regarding `CC(c1ccccc1)C(O)C1C=CC2C(=O)N(c3ccccc3)C(=O)C2N1Nc1ccccc1` (stereo not given), the z-score in [1] was -1.08 (inactive); in test [3], 4.6 (inactive); in [4], 0.386 (inactive); in [5], 2.47 (inactive); in test [6], -1.35 (inactive); in test [7] it was 1.95. Also, the z-score in test [8] is -3.18 (inactive); in [9], -4.79 (inactive); in test [10] it was -5.54; in test [11], -0.477; in test [12], 0.618; in test [13], -0.645. The z-score was -0.476 in test [14]; -0.823 in test [15]; -2.36 in test [16]; -0.266 (inactive) in test [17]; -0.814 in test [18]; -0.547 in test [19]. Further, the z-score in test [20] was -1.15 (inactive). For the same compound, the composite z-score in [2] was found to be 1.05.
As for `COC(=O)[C@@]1(Cc2ccc(OC)cc2)[C@H]2c3cc(C(=O)N4CCCC4)n(CCSCCO)c3C[C@H]2CN1C(=O)c1ccccc1`, the z-score is -1.34 (inactive) in [1]; 2.07 (inactive) in [3]; 0.142 (inactive) in test [4]; -0.0464 (inactive) in [5]; 0.667 (inactive) in [6]; -0.0335 in test [7]. The z-score in test [8] was 0.354 (inactive); in test [9] it was -1.04 (inactive); in [10], -0.201; in [11] it was -0.35; in test [12], 0.319; in test [13], -0.814. For the same compound, the z-score in test [14] is -2.68; in test [15] it was -0.804; in test [16] it was 1.5; in test [17], -1.29 (inactive); in test [18], -0.689; in [19], 0.168. In test [20], the z-score was 1.57 (inactive). Moreover, the composite z-score in [2] turned out to be 0.399.
For the compound `COCCCNC(=O)[C@@]1(Cc2ccccc2)N=C(c2ccc(OCCCO)cc2)O[C@H]1c1ccccc1CN=[N+]=[N-]`, the z-score was 0.576 (inactive) in [1]; 14.3 (active) in [3]; 1.83 (inactive) in test [4]; 1.75 (inactive) in [5]; 0.94 (inactive) in test [6]; -0.443 in [7]. The z-score in [8] was -4.56 (inactive); in [9], -0.271 (inactive); in test [10] it was -0.67; in test [11] it was 0.925; in [12], -0.703; in test [13], 0.941. In addition, the z-score is -0.0943 in [14]; -1.75 in [15]; 1.31 in [16]; 0.571 (inactive) in test [17]; -1.26 in test [18]; -0.918 in [19]. In [20], the z-score is -0.484 (inactive). For the same compound, the composite z-score in test [2] was determined as 0.272.
In the case of `CCN(CC)c1ccc(N2CC=CC34O[C@@H]5C=CCOC(=O)[C@@H]5[C@H]3C(=O)N(CCCCCCO)[C@@H]4C2=O)cc1` (stereo not given in full), the z-score in test [1] is 2.74 (inactive); in test [3] it was 2.21 (inactive); in test [4], 0.184 (inactive); in test [5] it was 0.404 (inactive); in test [6], -0.313 (inactive); in test [7], 0.411. The z-score in test [8] was -0.262 (inactive); in test [9], 0.301 (inactive); in [10], 1.17; in [11], -0.705; in [12], 0.839; in test [13], -0.0976. The z-score in [14] is 1.4; in [15], 0.922; in test [16], 0.554; in test [17], 1.21 (inactive); in [18], 0.267; in test [19], -0.72. The z-score in test [20] is 1.37 (inactive). The compound also showed a composite z-score in test [2] of 0.176.
`C=C(CCCC)C(=O)CC[C@H](OC(=O)c1cccnc1)c1ccc(OCCO)cc1`: the z-score in test [1] was -0.646 (inactive); in [3], 24.3 (active); in test [4], 6.53 (inactive); in test [5] it was 1.8 (inactive); in test [6] it was 1.39 (inactive); in test [7], 0.178. In addition, the z-score in test [8] was -1.12 (inactive); in test [9] it was 0.000526 (inactive); in [10], -2.09; in test [11], -0.15; in [12], 0.355; in [13], -0.478. Also, the z-score is -3.34 in test [14]; -3.28 in [15]; 0.697 in test [16]; -0.597 (inactive) in test [17]; -0.658 in test [18]; -1.44 in test [19]. Also, in test [20], the z-score is -0.475 (inactive). Besides, in [2], the composite z-score was -0.0316.

The values are drawn from PubChem BioAssay.
